Some test systems named below: NCI-H23 lung; NCI-H226 lung; NCI-H322M lung; NCI-H460 lung; A549/ATCC NSCLC; 786-0 renal; COLO 205 colon; DU-145 prostate; K-562 leukemia; MALME-3M melanoma; MDA-MB-231 breast; RXF 393 renal; SF-268 CNS; SF-295 CNS; SF-539 CNS; UACC-257 melanoma; M14 melanoma; NCI-H522 lung.
Common to all, as to test: NCI-60 one-dose screen, 48 h (100 = growth as untreated, 0 = no growth, -100 = all killed)
Holding throughout (conditions): 10 µM

Growth data for nine compounds are collected here from PubChem BioAssay (NCI).

This is part of a sample that, as a whole, favours compounds with a hit. Of some 83,000 tested, about 20% had one in any assay.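 Results are percent growth after 48 hours of single-concentration exposure. 100 means growth as in untreated cells, lower positive values show inhibition; negative values down to -100 show cell death.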 A number with no mark means an inactive call. The source made the active and inactive calls. Rule for the calls: active = growth percent below 10; inactive = the rest.

For `C[C@]12CC[C@@H]3c4ccc(O)cc4CC[C@H]3[C@@H]1CC[C@@H]2NS(=O)(=O)c1ccc(C(F)(F)F)cc1`, the growth in the assay with NCI-H23 lung was 56.4%; with NCI-H226 lung it was 51.6%; in the assay on NCI-H322M lung, 63.8%; in the assay on NCI-H460 lung it was 3.9% (active); in the assay on A549/ATCC NSCLC it was 23.5%; with 786-0 renal it was 57.4%. Besides, the growth was 9.34% (active) with COLO 205 colon; 69.8% in the assay on DU-145 prostate; 22.5% in the assay with K-562 leukemia; 9.1% (active) in the assay with MALME-3M melanoma; 67.2% in the assay on MDA-MB-231 breast; 22.9% in the assay on RXF 393 renal. Besides, the growth is 57% with SF-268 CNS; 30.9% with SF-295 CNS; 78.1% in the assay with SF-539 CNS; 73.6% in the assay with UACC-257 melanoma; 36.6% in the assay with M14 melanoma.
On to `CCN1C(=O)CC(SC2CC(=O)N(CC)C2=O)C1=O` (stereo not given), for which the growth in the assay with NCI-H23 lung is 95.9%; with NCI-H226 lung it was 104%; in the assay with NCI-H322M lung, 110%; with NCI-H460 lung it was 109%; in the assay with NCI-H522 lung, 96.1%; with A549/ATCC NSCLC it was 104%. Moreover, the growth in the assay on 786-0 renal is 101%; with COLO 205 colon it was 81.4%; in the assay with DU-145 prostate it was 101%; with K-562 leukemia it was 82.7%; in the assay with MALME-3M melanoma, 97.6%; with MDA-MB-231 breast, 105%. Also, the growth in the assay with RXF 393 renal is 111%; in the assay on SF-268 CNS, 96.1%; in the assay with SF-295 CNS, 106%; in the assay with SF-539 CNS, 100%; in the assay with UACC-257 melanoma, 100%; with M14 melanoma, 97.6%.
As to `COc1ccc(C(=O)CC(CC(=O)c2ccc(OC)cc2)c2c(C)nn(-c3ccccc3)c2Cl)cc1`, the growth in the assay on NCI-H23 lung was 90.7%; with NCI-H226 lung, 92.8%; in the assay on NCI-H322M lung, 96.5%; with NCI-H460 lung it was 97.5%; in the assay on NCI-H522 lung, 79.4%; in the assay with A549/ATCC NSCLC, 95.1%. Also, the growth is 86.3% with 786-0 renal; 117% with COLO 205 colon; 110% in the assay with DU-145 prostate; 92.4% with MALME-3M melanoma; 90.9% with MDA-MB-231 breast; 98.4% with RXF 393 renal. Further, the growth is 101% with SF-268 CNS, 92.2% in the assay with SF-295 CNS, 118% with UACC-257 melanoma and 90.5% with M14 melanoma.
For the compound `C[C@]12CC[C@@H]3c4ccc(OS(=O)(=O)O)cc4CC[C@H]3[C@@H]1CC[C@@H]2NS(=O)(=O)c1ccc(-c2ccccc2)cc1`, the growth in the assay on NCI-H23 lung was 61.5%; in the assay with NCI-H226 lung, 68.4%; in the assay with NCI-H322M lung, 86.9%; in the assay with NCI-H460 lung, 43.3%; in the assay on NCI-H522 lung it was 44.4%; in the assay with A549/ATCC NSCLC it was 36.3%. The growth with 786-0 renal was 69.6%; with COLO 205 colon it was 47.4%; in the assay with DU-145 prostate, 75.3%; in the assay on K-562 leukemia, 26.8%; with MALME-3M melanoma it was 60.8%; with MDA-MB-231 breast, 84.3%. The growth was 53.1% in the assay on RXF 393 renal; 69.8% in the assay with SF-268 CNS; 90.1% with SF-539 CNS; 77.2% with UACC-257 melanoma; 62.8% in the assay on M14 melanoma.
Regarding `COc1ccc2nc3cc(Cl)ccc3c(NCCCNCCO)c2c1`, the growth with NCI-H23 lung was -21.7% (active); with NCI-H226 lung, -9.48% (active); in the assay on NCI-H322M lung it was -22.6% (active); in the assay with NCI-H460 lung, -8.13% (active); with NCI-H522 lung it was -86.5% (active); in the assay on A549/ATCC NSCLC it was -26.2% (active). Moreover, the growth in the assay on 786-0 renal was 6.46% (active); with DU-145 prostate it was 5.64% (active); in the assay with K-562 leukemia, -4.13% (active); in the assay with MALME-3M melanoma, 17.8%; with MDA-MB-231 breast, -53.8% (active); in the assay on SF-268 CNS it was -13.2% (active). Further, the growth in the assay on SF-295 CNS was 3.49% (active); in the assay on SF-539 CNS it was -10.2% (active); in the assay with UACC-257 melanoma it was -75.4% (active); in the assay on M14 melanoma it was -62.8% (active).
In the case of `CC(=O)/C(=C/c1ccc(Br)cc1)C(=O)c1ccccc1`, the growth with NCI-H23 lung is 99.5%; with NCI-H226 lung it was 87.8%; in the assay with NCI-H322M lung it was 115%; in the assay on NCI-H460 lung, 103%; in the assay with NCI-H522 lung it was 85.2%; with A549/ATCC NSCLC, 94%. For the same compound, the growth was 84.5% in the assay on 786-0 renal; 111% in the assay on COLO 205 colon; 81.6% with DU-145 prostate; 30.7% in the assay with K-562 leukemia; 77.4% with MDA-MB-231 breast; 67.4% in the assay with SF-268 CNS. Further, the growth in the assay on SF-295 CNS is 88.9%; with SF-539 CNS, 96.7%; with UACC-257 melanoma it was 78.3%; in the assay with M14 melanoma, 69.9%.
As for `C=C1CCC2(C#N)[C@H]3[C@H](CC[C@@H]2C)[C@@H](C)C[C@@H](CC(C)(C)NC(=O)CN2CCC2=O)[C@H]13` (stereo not given in full), the growth in the assay with NCI-H23 lung is 60.3%; in the assay with NCI-H226 lung, 60.6%; in the assay with NCI-H322M lung, 96.1%; with NCI-H460 lung it was 52.1%; with NCI-H522 lung it was 46.6%; with A549/ATCC NSCLC, 67.3%. Besides, the growth is 54% with COLO 205 colon; 89.5% with DU-145 prostate; 83.2% with MALME-3M melanoma; 47.6% in the assay with MDA-MB-231 breast; 55.5% in the assay on RXF 393 renal; 63.3% with SF-268 CNS. For the same compound, the growth is 60.5% with SF-295 CNS, 47% with SF-539 CNS, 80.8% with UACC-257 melanoma and 54.9% in the assay with M14 melanoma.
`CN(C)c1ccc(/C=N/NC(=O)c2cccc3ccccc23)c(Cl)c1`: the growth is 1.31% (active) in the assay on NCI-H23 lung; 61.2% in the assay on NCI-H226 lung; 57.6% in the assay with NCI-H322M lung; 19.2% with NCI-H460 lung; 22.6% with NCI-H522 lung; 26.8% in the assay on A549/ATCC NSCLC. The growth was 56.1% in the assay with 786-0 renal; 19.7% with COLO 205 colon; 17.1% in the assay with DU-145 prostate; 11.6% in the assay with K-562 leukemia; 53.4% in the assay on MALME-3M melanoma; 67.7% in the assay on MDA-MB-231 breast. Moreover, the growth in the assay with RXF 393 renal is 7.47% (active); in the assay with SF-268 CNS it was 59%; in the assay on SF-295 CNS, 19.1%; in the assay on SF-539 CNS it was 19.9%; in the assay on UACC-257 melanoma it was 35.8%; in the assay with M14 melanoma it was 27.6%.
For the compound `c1ccc(CCCCc2ccc3ccccc3n2)cc1`, the growth was 102% in the assay with NCI-H23 lung; 94.8% with NCI-H226 lung; 99.7% with NCI-H322M lung; 105% with NCI-H460 lung; 75.3% in the assay with NCI-H522 lung; 98.5% with A549/ATCC NSCLC. Besides, the growth was 102% with 786-0 renal; 111% with DU-145 prostate; 102% in the assay with K-562 leukemia; 98.2% with MALME-3M melanoma; 106% in the assay with MDA-MB-231 breast; 99% in the assay with SF-268 CNS. In addition, the growth in the assay on SF-295 CNS was 106%; with SF-539 CNS it was 101%; in the assay on UACC-257 melanoma it was 103%; in the assay on M14 melanoma, 98.1%.
